According to PubChem BioAssay (EPA / NIEHS):
Active and inactive are the calls of the source. The calls were made as follows: active = hit-call score of the fitted dose curve at least 0.9, where 1 is the maximum; inactive = score below 0.9.

Columns and labels:
[1] = ATG_M_19_CIS: Attagene CIS-FACTORIAL HepG2 Assay for M19 Transcription Factor (Internal Marker) (AID 2282939); conditions: HepG2 Attagene CIS-FACTORIAL M19 internal marker reporter; actives raise or lower the signal
Procedure, shortened: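 In this multiplexed cell assay, transiently transfected HepG2 reporter units report endogenous transcription-factor activity; after 24 hours of treatment, labelled reporter cDNA fragments are quantified by capillary electrophoresis and fitted bidirectionally against DMSO.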

[2] = ATG_ERE_CIS: Attagene CIS-FACTORIAL HepG2 Assay for Estrogen Response Element (ERE) (AID 2282940); conditions: HepG2 ERE cis-reporter, Attagene RNA transcript; actives raise or lower the signal
Procedure, shortened: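 Measuring endogenous transcription factor output, the assay doses transfected HepG2 cells for 24 hours and quantifies reporter transcripts by fluorescent RT-PCR and capillary electrophoresis, with DMSO as baseline.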

[3] = ATG_Ets_CIS: Attagene CIS-FACTORIAL HepG2 Assay for human Erythroblast Transformation Specific (ETS) (AID 2282941); conditions: HepG2 ETS cis-reporter transcription, actives raise or lower the signal
Procedure, shortened: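 After transient cis-reporter transfection, HepG2 cells receive test chemical for 24 h. Reporter mRNA levels, measured by RT-PCR and capillary electrophoresis fluorescence, are analysed bidirectionally relative to the DMSO baseline.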

[4] = molecular target: Hepatocyte nuclear factor 3-beta (Homo sapiens) (UniProt Q9Y261); assay: ATG_FoxA2_CIS: Attagene CIS-FACTORIAL HepG2 Assay for human Forkhead box A2 (FOXA2) (AID 2282942); conditions: HepG2 cis-reporter transcription factor activity, 24 h; actives raise or lower the signal
Procedure, shortened: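 Readout: fluorescent reporter transcripts resolved by capillary electrophoresis after RT-PCR. Transiently transfected HepG2, 24 h compound exposure, endogenous TF activity at cis promoter elements. Gain or loss of signal fitted relative to DMSO.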

[5] = ATG_FoxO_CIS: Attagene CIS-FACTORIAL HepG2 Assay for human Forkhead box O (FoxO) (AID 2282943); conditions: HepG2 Attagene cis-reporter, FoxO element, mRNA; actives raise or lower the signal
Procedure, shortened: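 HepG2, transient MRTU transfection (cis element, endogenous TFs). Dose 24 h. TriZol RNA → oligo(dT) RT → PCR → 6-FAM primer extension → HpaI cut → CE. Gain/loss vs DMSO.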

[6] = ATG_GATA_CIS: Attagene CIS-FACTORIAL HepG2 Assay for human GATA Binding Protein (AID 2282944); conditions: HepG2 GATA cis-element reporter, Attagene multiplex mRNA; actives raise or lower the signal
Procedure, shortened: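 Measures endogenous transcription factor-driven reporter mRNA in HepG2 cells transiently carrying cis-regulated constructs. 24 h dosing; RNA via oligo(dT) reverse transcription, PCR, HpaI digestion, capillary electrophoresis; fitted relative to DMSO.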

[7] = ATG_GLI_CIS: Attagene CIS-FACTORIAL HepG2 Assay for human Zinc Finger Protein GLI1 (AID 2282945); conditions: HepG2, Attagene cis-factorial reporter mRNA, GLI element; actives raise or lower the signal
Procedure, shortened: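 Bidirectional curve fits relative to DMSO, using reporter mRNA levels from RT-PCR plus capillary electrophoresis. Cells were HepG2 transiently carrying cis-regulated reporter constructs, harvested 24 h after dosing.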

[8] = molecular target: Bile acid receptor (Homo sapiens) (UniProt Q96RI1); assay: ATG_IR1_CIS: Attagene CIS-FACTORIAL HepG2 Assay for human Nuclear Receptor Subfamily 1 Group H Member 4 (NR1H4), IR1 submotif (AID 2282946); conditions: IR1 reporter transcription, actives raise or lower the signal
Procedure, shortened: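 Cells (human HepG2) carry transiently transfected cis-promoter reporter transcription units. Compounds are incubated 24 h, total RNA is reverse-transcribed and amplified, and labelled fragments are resolved by capillary electrophoresis. Curves use DMSO as baseline.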

[9] = ATG_GRE_CIS: Attagene CIS-FACTORIAL HepG2 Assay for human Glucocorticoid Response Elements (GRE) (AID 2282947); conditions: HepG2 GRE cis-reporter, Attagene multiplex mRNA; actives raise or lower the signal
Procedure, shortened: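 Assay uses human hepatoma HepG2 cells transfected with cis-promoter reporter units, exposed 24 h. mRNA from reporters detected by RT-PCR plus capillary electrophoresis; DMSO serves as negative control and baseline.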

[10] = ATG_ISRE_CIS: Attagene CIS-FACTORIAL HepG2 Assay for human Interferon Regulatory Factor 1 (IRF1) binding to an Interferon-Stimulated Response Element (ISRE) (AID 2282948); conditions: HepG2 ISRE cis-reporter (Attagene), mRNA transcription readout; actives raise or lower the signal
Procedure, shortened: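 Quantitation relies on labelled RT-PCR fragments separated by capillary electrophoresis. Human HepG2 cells bearing cis-promoter reporter constructs were treated 24 h; DMSO served as baseline for bidirectional fitting.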

Chain of Bile acid receptor (Homo sapiens) (Q96RI1 whole entry, looked up, the tested form may be a part): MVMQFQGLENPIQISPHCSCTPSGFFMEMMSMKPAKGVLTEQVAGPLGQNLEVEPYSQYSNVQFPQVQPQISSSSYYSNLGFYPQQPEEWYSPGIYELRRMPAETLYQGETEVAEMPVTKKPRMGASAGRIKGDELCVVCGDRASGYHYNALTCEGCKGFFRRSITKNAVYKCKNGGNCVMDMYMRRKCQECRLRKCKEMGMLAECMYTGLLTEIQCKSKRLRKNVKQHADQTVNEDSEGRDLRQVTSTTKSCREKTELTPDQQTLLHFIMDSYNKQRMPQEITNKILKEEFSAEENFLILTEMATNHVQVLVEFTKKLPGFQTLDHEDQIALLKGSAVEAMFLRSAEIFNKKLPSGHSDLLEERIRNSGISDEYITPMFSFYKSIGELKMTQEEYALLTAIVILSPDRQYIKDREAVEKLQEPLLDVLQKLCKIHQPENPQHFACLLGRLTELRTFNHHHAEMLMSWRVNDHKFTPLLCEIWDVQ
Chain of Hepatocyte nuclear factor 3-beta (Homo sapiens) (Q9Y261 whole entry, looked up): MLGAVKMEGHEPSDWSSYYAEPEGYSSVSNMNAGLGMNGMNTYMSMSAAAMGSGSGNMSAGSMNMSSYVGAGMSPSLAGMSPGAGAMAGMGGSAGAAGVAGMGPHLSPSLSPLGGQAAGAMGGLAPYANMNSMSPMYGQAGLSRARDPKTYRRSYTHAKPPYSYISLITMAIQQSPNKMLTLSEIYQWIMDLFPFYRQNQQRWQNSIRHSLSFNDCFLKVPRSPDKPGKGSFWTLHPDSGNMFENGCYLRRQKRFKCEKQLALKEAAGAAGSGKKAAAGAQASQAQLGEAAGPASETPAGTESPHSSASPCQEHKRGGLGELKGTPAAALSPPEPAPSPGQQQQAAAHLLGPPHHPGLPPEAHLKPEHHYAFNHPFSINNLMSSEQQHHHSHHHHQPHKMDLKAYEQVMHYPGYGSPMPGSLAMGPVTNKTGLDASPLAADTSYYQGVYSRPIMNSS

SMILES	outcome [1]	outcome [2]	outcome [3]	outcome [4]	outcome [5]	outcome [6]	outcome [7]	outcome [8]	outcome [9]	outcome [10]	AC50 [3]	AC50 [4]	AC50 [7]	AC50 [10]	AC50 [5]	AC50 [2]	AC50 [8]
CC(C)(COCC1CO1)COCC1CO1 (stereo not drawn)	inactive	inactive	inactive	inactive	inactive	inactive	inactive	inactive	inactive	inactive							
CC(C)(c1ccccc1)c1cc(-n2nc3ccccc3n2)c(O)c(C(C)(C)c2ccccc2)c1	inactive	inactive	inactive	inactive	inactive	inactive	inactive		inactive	inactive							
C=C(C)C(=O)OCCCCOC(=O)C(=C)C	inactive	inactive	inactive	inactive	inactive	inactive	inactive		inactive	inactive							
Nc1nc(=S)[nH][nH]1	inactive	inactive	inactive	inactive	inactive	inactive	inactive		inactive	inactive							
CCNc1nc(NCC)nc(SC)n1	inactive	inactive	inactive	inactive	inactive	inactive	inactive		inactive	inactive							
N#Cc1ccc(Cl)cc1	inactive	inactive	inactive	inactive	inactive	inactive	inactive		inactive	inactive							
CCOC(=O)CC(=O)CCl	inactive	inactive			inactive	inactive			inactive		26.4 µM (active)	133 µM (active)	26.1 µM (active)	31.2 µM (active)			
CC(C)N(C(=O)CCl)c1ccccc1	inactive	inactive	inactive	inactive		inactive	inactive		inactive	inactive					33.4 µM (active)		
CCOP(=O)(OCC)OC(=CCl)c1ccc(Cl)cc1Cl	inactive		inactive	inactive	inactive	inactive	inactive		inactive	inactive						11.1 µM (active)	
Nc1cccnc1	inactive	inactive	inactive	inactive	inactive	inactive	inactive	inactive		inactive							
NNCCO	inactive		inactive	inactive	inactive	inactive	inactive	inactive		inactive						25.4 µM (active)	
CC(=O)CN(CC(C)=O)N=O	inactive	inactive	inactive	inactive	inactive	inactive	inactive		inactive	inactive							
O=NN1CCOCC1	inactive	inactive	inactive	inactive	inactive	inactive	inactive		inactive	inactive							
O=C(NC(=O)c1c(F)cccc1F)Nc1cc(Cl)c(F)c(Cl)c1F	inactive	inactive	inactive	inactive	inactive	inactive	inactive		inactive	inactive							
CCCSP(=S)(OCC)Oc1ccc(SC)cc1 (stereo not drawn)	inactive		inactive	inactive	inactive	inactive	inactive	inactive		inactive						7.28 µM (active)	
CCC[CH2][Sn]([Cl])([Cl])[CH2]CCC	inactive		inactive	inactive		inactive			inactive				1.54 µM (active)	1.99 µM (active)	0.66 µM (active)	0.312 µM (active)	1.73 µM (active)
CC(O)(CS(=O)(=O)c1ccc(F)cc1)C(=O)Nc1ccc(C#N)c(C(F)(F)F)c1 (stereo not drawn)	inactive	inactive	inactive	inactive	inactive	inactive	inactive		inactive	inactive							
Clc1cc(C(Cl)(Cl)Cl)cnc1Cl	inactive	inactive	inactive	inactive	inactive	inactive	inactive	inactive						9.08 µM (active)			
C=C(C)[C@@H]1CC=C(C=O)CC1	inactive	inactive	inactive	inactive	inactive	inactive	inactive	inactive		inactive							
N#Cc1ccncc1	inactive	inactive	inactive	inactive	inactive	inactive	inactive		inactive	inactive							
OC[C@@H](O)[C@H]1O[C@@H]2O[C@H](C(Cl)(Cl)Cl)O[C@@H]2[C@H]1O	inactive	inactive	inactive	inactive	inactive	inactive	inactive		inactive	inactive							
C=C(C)C(=O)OCC(CC)CCCC (stereo not drawn)	inactive	inactive	inactive	inactive	inactive	inactive	inactive		inactive	inactive							
CCCCN(CCCC)C(=S)S	inactive	inactive	inactive		inactive	inactive			inactive			100 µM (active)	140 µM (active)	126 µM (active)			
O=C(NC(=O)c1c(F)cccc1F)Nc1cc(Cl)c(OC(F)(F)C(F)C(F)(F)F)cc1Cl (stereo not drawn)	inactive	inactive	inactive	inactive	inactive	inactive	inactive	inactive	inactive	inactive							
O=C(NC(=O)c1c(F)cccc1F)Nc1ccc(Cl)cc1	inactive	inactive	inactive	inactive	inactive	inactive	inactive	inactive		inactive							
